Experimental findings from PubChem BioAssay (EPA / NIEHS) are described below.

The term AC50 denotes the concentration giving half of the maximal activity seen.

SMILES strings stand for the structures. Activity calls are given as the source filed them. The calls were made as follows: active = hit-call score of the fitted dose curve at least 0.9, where 1 is the maximum; inactive = score below 0.9.

One assay in a line: ATG_CMV_CIS: Attagene CIS-FACTORIAL HepG2 Assay for human CMV (Internal Marker) (AID 2282928).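 Also: endpoint acts as a background internal control marker rather than a target.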 The following applies: HepG2 CMV promoter reporter, transcription factor profiling; actives raise or lower the signal. In outline:
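After transient transfection of HepG2 with reporter transcription units driven by cis-regulatory promoters, cells receive test chemical for 24 h. Labeled reporter amplicons, digested with HpaI, are sized and quantified by capillary electrophoresis against DMSO.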
On to `COP(=S)(OC)Oc1c(Cl)cc(C)cc1Cl`, for which the molecule was classed as inactive.
Turning to `COc1cc2c(cc1OC)[C@@]13CCN4CC5=CCO[C@H]6CC(=O)N2[C@H]1[C@H]6[C@H]5C[C@H]43`, the result was inactive.
As to `O=C1CCCN1`, the result was inactive.
Still for that read-out and setting: the result for `Cc1ccc2ccccc2c1C` reads “inactive”.
On the same count and under the same terms, the result for `Cc1cc(=O)[nH]o1` reads “inactive”; that for `CCC1(c2ccc(N)cc2)CCC(=O)NC1=O` (stereo not drawn), “inactive”.
As to `COP(=S)(OC)Oc1ccc(Sc2ccc(OP(=S)(OC)OC)cc2)cc1`, the AC50 was 15.5 µM (active).
As for `ClC1=C(Cl)[C@]2(Cl)[C@H]3[C@H]([C@H]4C=C[C@H]3C4)[C@@]1(Cl)C2(Cl)Cl`, the call was inactive.
Same read-out and setting: the result for `CC(=[OH+])/C=C(/C)[O-].CC(=[OH+])/C=C(/C)[O-].CC(=[OH+])/C=C(/C)[O-].[Al]` reads “inactive”.

A further assay can be described thus: ATG_DR4_LXR_CIS: Attagene CIS-FACTORIAL HepG2 Assay for human Liver X Receptor (LXR), DR4 submotif (AID 2282929). The following applies: HepG2 Attagene DR4 cis-reporter, mRNA transcription; actives raise or lower the signal. In outline: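 The endpoint is DR4-element-driven reporter transcripts after 24 h chemical exposure of transfected HepG2 cells. These were measured via RT-PCR and capillary electrophoresis, and gain or loss of signal was fitted relative to DMSO controls.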
For `C[C@]12CC[C@H](O)CC1=CC[C@@H]1[C@@H]2CC[C@]2(C)C(=O)CC[C@@H]12`, the outcome was inactive.
Same read-out and setting: the result for `CCOP(=S)(OCC)Oc1ccc(S(C)=O)cc1` (stereo not drawn) reads “inactive”.
The same measure, in the same setting: the result for `CC(C)c1cccc(C(C)C)c1O` reads “inactive”; that for `COP(=S)(OC)Oc1c(Cl)cc(C)cc1Cl`, “inactive”.
On to `COP(=O)(OC)O/C(=C\Cl)c1cc(Cl)c(Cl)cc1Cl`, for which the AC50 was 58.2 µM (active).
For the molecule `N#CCc1ccc(Cl)cc1`, the molecule was called inactive.
Consider `COc1cc2c(cc1OC)[C@@]13CCN4CC5=CCO[C@H]6CC(=O)N2[C@H]1[C@H]6[C@H]5C[C@H]43`, for which the molecule was classed as inactive.
With `O=C1CCCN1`, the molecule was classed as inactive.
Same read-out and setting: the result for `Cc1ccc2ccccc2c1C` reads “inactive”; that for `O=C1C(Cl)=C(Cl)C(=O)c2ccccc21`, “inactive”.
On to `ClC(Cl)=C(Cl)C(Cl)=C(Cl)Cl`, for which the AC50 was 100 µM (active).
On to `NNC(=S)NN`, for which the result was inactive.
The same measure, in the same setting: the result for `CC1(C)Cc2cccc(O)c2O1` reads “inactive”.
Consider `CC(C)C1CCC(Cc2ccc(Cl)cc2)C1(O)Cn1cncn1` (stereo not drawn), for which the AC50 is 18.1 µM (active).
Take `Cc1cc(=O)[nH]o1`: the result was inactive.
As for `CCC1(c2ccc(N)cc2)CCC(=O)NC1=O` (stereo not drawn), the outcome was inactive.
Consider `Nc1cccc2ccccc12`, for which the AC50 was 154 µM (active).
Still for that read-out and setting: the result for `COP(=S)(OC)Oc1ccc(Sc2ccc(OP(=S)(OC)OC)cc2)cc1` reads 100 µM (active); that for `CCCCCCCCC(=O)NCc1ccc(O)c(OC)c1`, 54.5 µM (active).
On the same count and under the same terms, the result for `ClC1=C(Cl)[C@]2(Cl)[C@H]3[C@H]([C@H]4C=C[C@H]3C4)[C@@]1(Cl)C2(Cl)Cl` reads 10.2 µM (active).
Take `CC(=[OH+])/C=C(/C)[O-].CC(=[OH+])/C=C(/C)[O-].CC(=[OH+])/C=C(/C)[O-].[Al]`: the molecule was classed as inactive.
As to `ClCc1ccccn1`, the result was inactive.
With `CCCCP(CCCC)CCCC`, the molecule was classed as inactive.
As for `C(=NC1CCCCC1)=NC1CCCCC1`, the AC50 is 33.4 µM (active).
On to `COC(=O)Cc1ccccc1`, for which the outcome was inactive.
As for `CCOP(=S)(OCC)Oc1nc(Cl)c(Cl)cc1Cl`, the AC50 is 27.4 µM (active).
On to `C[C@H]1CCCC(=O)CCC/C=C/c2cc(O)cc(O)c2C(=O)O1`, for which the outcome was inactive.
Consider `O=C(Cl)c1ccc(Cl)cc1`, for which the molecule was classed as inactive.
Still for that read-out and setting: the result for `C=CC(=O)N(C)C` reads “inactive”; that for `COc1ccc(C=O)cc1OC`, “inactive”; that for `CCOC(=O)Nc1cccc(OC(=O)Nc2ccccc2)c1`, “inactive”.
With `OCC(O)CCl` (stereo not drawn), the result was inactive.
Still for that read-out and setting: the result for `COP(=S)(OC)Oc1cc(Cl)c(Cl)cc1Cl` reads “inactive”.
As to `CCC(C)c1cccc(C(C)CC)c1O` (stereo not drawn), the result was inactive.
Same read-out and setting: the result for `COC[C@H](C)N(C(=O)CCl)c1c(C)csc1C` reads “inactive”; that for `NC(=S)Nc1ccccc1`, “inactive”; that for `COC(=O)c1sccc1S(=O)(=O)NC(=O)Nc1nc(C)nc(OC)n1`, “inactive”.
Still for that read-out and setting: the result for `CC(C#N)CCC#N` (stereo not drawn) reads “inactive”.
For the molecule `CCNc1nc(NC(C)(C)C)nc(SC)n1`, the molecule was classed as inactive.
